Data on 40 molecules can be found in PubChem BioAssay (NCI).

Compounds without any hit were thinned out: in the full panel of roughly 83,000, 20% have a hit.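 Assay: single dose, 48 h. Readout: percent growth (0 = no net growth; negative = cell death). Active: <10.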 The source made the active and inactive calls.

In this test the test system is OVCAR-5 ovarian. Kind of test: NCI-60 one-dose screen, 48 h (100 = growth as untreated, 0 = no growth, -100 = all killed). The conditions noted are these: 10 µM unless noted. The protocol:
Growth inhibition of the OVCAR-5 human tumor cell line is measured as a screen for anti-cancer activity. Cells are grown in 96 well plates and exposed to the test compound for 48 hours. Compounds are tested at a single concentration, which is 10^-5 M for most compounds. The reported endpoint is percent growth (GI% or GIPRCNT), where numbers from 0 - 100% represent growth inhibition, and numbers from -100% - 0 represent cell death. For example, a value of 40 represents 60% growth inhibition. A value of 0 means no net growth occurred over the course of the experiment. A value of -40 indicates 40% of cells at the beginning of the experiment died by the end of the experiment. A value of -100 means all cells are dead at the end of the experiment.
NCI-60 Human Tumor Cell Lines Screen was performed using the standard one-dose NCI protocol, which is described in more detail at https://dtp.cancer.gov/discovery_development/nci-60/default.htm.
Compounds with GIPRCNT values below 10 were considered active. Activity score was based on GIPRCNT using the following formula: […]
Score is 0 for GIPRCNT values of 100 or above, 50 for GIPRCNT values of 0, and 100 for GIPRCNT values of -100.
For the molecule `O=C(Nc1cc(C(F)(F)F)cc(C(F)(F)F)c1)Nc1ccc2oc(=O)ccc2c1`, the growth is 18% (inactive).

Consider `Cc1cc2nc(C(Cl)Cl)nc(-c3ccc(S(=O)(=O)N(C)C)cc3)n2n1`, for which the growth is 67.3% (inactive).

For the molecule `CC(=O)N(O)CCCCCNC(=O)CCC(=O)N(O)CCCCCNC(=O)CCC(=O)N(O)CCCCCN(CCCCCCCCCC[P+](c1ccccc1)(c1ccccc1)c1ccccc1)CCCCCCCCCC[P+](c1ccccc1)(c1ccccc1)c1ccccc1`, the growth is 16.2% (inactive).

In the case of `COc1ccccc1/C=C1\Oc2ccc(O)c(O)c2C1=O`, the growth is 105% (inactive).

Consider `COc1cccc(N2CCN(C3=C(Cl)C(=O)c4ncccc4C3=O)CC2)c1`, for which the growth is 124% (inactive).

In the case of `COc1ccc(/C=N/N=C(/c2ccccc2)c2ccc3nc(-c4ccc(Cl)cc4)[nH]c3c2)cc1`, the growth was 81.5% (inactive).

`CNC(=O)c1cc(N2CCc3cc(NC(=O)Nc4ccc(N5CCN(C)CC5)c(C(F)(F)F)c4)ccc32)ccn1`: the growth is 95.3% (inactive).

Turning to `Brc1ccc2[nH]cc(-c3nn4cc(-c5nccs5)nc4s3)c2c1`, the growth is 67.5% (inactive).

Consider `COc1cccc2c1C=CC1(O2)Oc2cccc(OC)c2C=C1C` (stereo not given), for which the growth was 29.6% (inactive).

`O=C(CCCCCCNC(=O)c1csc(Br)n1)NO`: the growth was 20.2% (inactive).

In the case of `CN1c2ccccc2Sc2cc(/C=N/Nc3ccnc4cc(Cl)ccc34)ccc21`, the growth is 106% (inactive).

As to `CCOC(=O)C1=C(C)NC(C)=C(C(=O)OC(C)C)C1c1cccc(C#N)c1` (stereo not given), the growth was 99.1% (inactive).

In the case of `CCCCCCNC(=O)Oc1ccc(/C(=C(/C)c2ccc(Cl)cc2)c2ccc(OCCN3CCCCCC3)cc2)cc1`, the growth is 83% (inactive).

Take `Cn1cc(-c2cc3ncnc(Nc4ccc(CC(=O)Nc5nc(C(C)(C)C)cs5)cc4)c3s2)cn1`: the growth is 84.3% (inactive).

`COc1ccc(C(C)=C(c2ccc(OCCN3CCCCCC3)cc2)c2ccc(OCCN3CCCCCC3)cc2)cc1`: the growth is 22.9% (inactive).

Consider `NS(=O)(=O)c1nnc(/N=C/c2c(O)[nH]c3ccccc23)s1`, for which the growth was 121% (inactive).

With `CCCCCCOC(=O)c1cc(-c2ccc(F)cc2)nc2ccccc12`, the growth was 102% (inactive).

For `O=C(/C=C/c1ccc(F)cc1)Nc1cccc2cccnc12`, the growth is 104% (inactive).

In the case of `COc1ccc(/C=N/NC(=O)CSc2nc(-c3cnccn3)cc(-c3cccs3)c2C#N)cc1OC`, the growth was 104% (inactive).

Regarding `Nc1nc(=O)n([C@H]2C[C@H](O)[C@@H](CO)O2)cc1C=O`, the growth was 94.2% (inactive).

In the case of `CCOC(=O)c1cccc(NC2=C(Cl)C(=O)c3nc(C)ccc3C2=O)c1`, the growth was 104% (inactive).

Regarding `CCOC(=O)c1c(NC(=O)c2ccc(C(F)(F)F)cc2)sc2c3c(ccc12)OCN(C)C3`, the growth is 54.2% (inactive).

Regarding `C=C(C)[C@@H]1CC[C@]2(COCCCNCCCN)CC[C@]3(C)[C@H](CC[C@@H]4[C@@]5(C)CC[C@H](O)C(C)(C)[C@@H]5CC[C@]43C)[C@@H]12`, the growth is -95.3% (active).

Consider `O=C1C(N2CCN(c3ccccc3)CC2)=C(Cl)C(=O)c2ncccc21`, for which the growth was 107% (inactive).

For `Cc1ccc(-c2csc(N/N=C/c3cccs3)n2)cc1`, the growth was 122% (inactive).

As to `COc1ccc(/C(=N\NC(N)=S)c2ccc(Cl)cc2)cc1OC`, the growth was 51.2% (inactive).

`CCCNNC(=O)c1ccc(-c2ccc(NC(=O)CCCCCCC(=O)N[C@H](C(=O)N3C[C@H](O)C[C@H]3C(=O)N[C@@H](C)c3ccc(-c4scnc4C)cc3)C(C)(C)C)cc2)cc1`: the growth was 27.3% (inactive).

In the case of `COc1ccc(/C=N/NC(=O)c2c(N)nn(C)c2Nc2ccccc2)cc1Oc1ccccc1`, the growth was 92.4% (inactive).

As for `COc1cc2oc(-c3cccc(NC(=O)c4cccc([N+](=O)[O-])c4)c3)cc(=O)c2c(OC)c1OC`, the growth is 72.1% (inactive).

With `CCCCOc1ccc(S(=O)(=O)N2CCN(c3nc(C)cc(N4CCOCC4)n3)CC2)cc1`, the growth is 50.4% (inactive).

For the molecule `CC(Nc1c(C#N)cnc2ccc(-c3cncc(-c4n[nH]c(=O)o4)c3)cc12)c1ccccc1` (stereo not given), the growth is 26% (inactive).

With `CC(C)(C)Nc1nc2c(OCCc3ccccc3)cccn2c1-c1cccc(Oc2ccccc2)c1`, the growth is 17.7% (inactive).

For `CCC(=C(c1ccc(OCCN2CCCCCC2)cc1)c1ccc(OCCN2CCCCCC2)cc1)c1ccc(Cl)cc1`, the growth is 58.3% (inactive).

With `CC(=O)OCCCCN1C=C/C(=C\C(=O)n2ccc3ccccc32)c2ccccc21`, the growth is 102% (inactive).

As for `COc1ccc(-c2cc(-c3ccc(N(C)C)cc3)n3c(n2)nc2ccccc23)cc1`, the growth is 95.5% (inactive).

Regarding `O=C(CCCCCCN1CC(=O)N2[C@@H](c3ccccc3Br)c3[nH]c4ccccc4c3C[C@H]2C1=O)NO`, the growth was 50.9% (inactive).

Consider `Cc1ccc2c(n1)C(=O)C(Cl)=C(Nc1cccc(C(F)(F)F)c1)C2=O`, for which the growth was 119% (inactive).

In the case of `CN1CCN(CCNc2nc(-c3cccc(NS(=O)(=O)c4cccc5c(N(C)C)cccc45)c3)cs2)CC1`, the growth is 90.3% (inactive).

For `Clc1cccc(/C=N/Nc2nc(N/N=C/c3cccc(Cl)c3)nc(N3CCCCC3)n2)c1`, the growth is 110% (inactive).

For the molecule `Cn1c(SCC(=O)c2ccc(F)cc2)nc2ccccc2c1=O`, the growth was 105% (inactive).
